A selection: hits, their analogues and other compounds. The true share with any hit is near 2.8%.
Mcl1-Bid inh: Mcl-1/Bid interaction inhibition. Q07820. TR-FRET Mcl-1/Bid-Dy647 peptide binding, 1536-well. inhibition, % at 21.7 µM. 220,000 tested, 0.97% active;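 active means compounds that cut the binding signal by more than half at the single screening dose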;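 further: His-tagged Mcl-1 with europium anti-His antibody binding Bid BH3 peptide; 0% = Mcl-1 plus peptide wells and 100% = peptide-only wells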
Target sequence (Q07820 whole entry, looked up): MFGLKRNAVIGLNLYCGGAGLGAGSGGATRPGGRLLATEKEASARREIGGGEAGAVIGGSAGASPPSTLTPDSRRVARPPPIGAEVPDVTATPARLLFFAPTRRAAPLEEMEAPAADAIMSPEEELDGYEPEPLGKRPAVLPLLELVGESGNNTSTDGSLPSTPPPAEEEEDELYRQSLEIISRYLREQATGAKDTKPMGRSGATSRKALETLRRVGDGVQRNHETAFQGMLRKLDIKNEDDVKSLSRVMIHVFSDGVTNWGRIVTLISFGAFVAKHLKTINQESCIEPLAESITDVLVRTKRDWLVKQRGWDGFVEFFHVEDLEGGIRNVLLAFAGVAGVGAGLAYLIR
TNF necrop inh: blocks TNF-alpha induced death of Jurkat FADD-/- cells; activation (protection from cell death), % at 10 µM; Jurkat FADD-/- TNF necroptosis rescue, ATP luminescence, 24 h; 0 = TNF only, 100 = no-TNF cells; 220,000 tested, 0.068% active;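 active means activation, meaning protection from cell death, of at least 50% relative to plate controls; inactive means activation below 50%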;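 further: necroptosis triggered by 40 ng/mL TNF-alpha added together with compound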
m-calpain inh: calpain II (pig) inhibition; 220,000 tested, 0.37% active; inhibition, % at 16 µM; purified calpain II, fluorogenic peptide substrate, 30 min;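 active means inhibition above about 50%, limit read from the data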
Mcl-1 Bim block: human Bim-Mcl-1 interaction inhibition; inhibition, % at 10 µM; AID 1009; Q07820; Bead-based flow cytometry, Bim peptide-Mcl-1 binding; 190,000 tested, 0.1% active; in the data active means inhibition above about 40%;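 further: 0% = no compound tracer wells and 100% = peptide blocker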
L929 necroptosis: L929 zVAD cell death inhibition; L929 zVAD necroptosis rescue, ATP luminescence, 24 h; with zVAD 60 µM; viability rescue, % at 10 µM; 220,000 tested, 0.38% active;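 active means activation, scaled between plate controls, above about 75%, limit read from the data; inactive means activation under that limit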;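 further: 0% = zVAD with DMSO and 100% = DMSO alone without zVAD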
Mcl1-Noxa inh: Mcl-1/Noxa interaction inhibition | Q07820 | TR-FRET Mcl-1/Noxa peptide binding, 2 h | inhibition, % at 21.7 µM | 220,000 tested, 1.5% active | AID 1022;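 active means compounds that cut the protein-peptide binding signal by more than 50% relative to plate controls in a single-dose test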;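 further: His-tagged Mcl-1 with rhodamine Noxa BH3 peptide and terbium anti-His antibody; 0% = Mcl-1 plus Noxa peptide wells and 100% = peptide-only wells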
Numbers without * were called inactive; / = not tested or not shown.

SMILES	Mcl1-Bid inh	TNF necrop inh	m-calpain inh	Mcl-1 Bim block	L929 necroptosis	Mcl1-Noxa inh
CCN(CC)c1ccc(/C=N/Nc2cccc(C)c2)c(O)c1	79*	0	20	17	-1	40
CC1CC(C)CN(S(=O)(=O)c2ccc(NC(=S)NC(=O)c3ccccc3)cc2)C1 (centres undefined)	-41	1	8	-3	0	-4
CCOC(=O)C1CCN(c2c(NCCCN3CCN(Cc4ccccc4)CC3)c(=O)c2=O)CC1	52*	-3	-13	0	1	16
O=C(N/N=C/c1ccc2c(c1)OCO2)c1sc2cc(Cl)ccc2c1Cl	51*	-2	14	1	2	49
O=C(/C=C/c1ccco1)Nc1ccccc1C(=O)O	-56	-2	25	2	4	52*
O=C(NC1=C(NC2CCS(=O)(=O)C2)C(=O)c2ccccc2C1=O)c1ccccc1 (centres undefined)	-50	-13	-51	9	3	70*
COc1ccc2[nH]c3c(=O)n(CCCCC(=O)NCCN4CCCC4)c(=S)[nH]c3c2c1	-42	-1	-62	-3	0	36
CCC(=O)NC(c1ccc(N(C)C)cc1)c1c(O)ccc2ccccc12 (centres undefined)	-18	-3	8	1	-1	51*
N#CC1=C(S)N(c2ccccc2)C(c2ccc(-c3cccc(Cl)c3)o2)NC1=O (centres undefined)	-30	3	-19	-3	1	69*
CC(=O)c1cccc(S(=O)(=O)N(C)C2CCN(C)CC2)c1	7	1	-2	0	0	12
O=C1Nc2cccnc2Sc2ccccc21	-35	-1	-7	-3	0	19
CSc1nc2c(c(=O)[nH]1)CCCC2	-9	0	-7	-1	0	-19
CCc1c(C(=O)Nc2cc(C)ccc2OC)[nH]c(C)c1C(C)=O	96*	-2	-110	2	0	6
CCc1ccc(NC(=O)COc2ccc(/C=C(/C#N)c3nc4ccccc4[nH]3)cc2OC)cc1	56*	1	-207	-13	7	34
CC1CCN(CC(CS(=O)(=O)c2ccc([N+](=O)[O-])cc2)N2CCC(C)CC2)CC1 (centres undefined)	-11	-30	-4	/	35	-8
O=C(c1ccc(-c2nnc(-c3ccccc3)o2)cc1)N1CCCCCC1	-4	0	60*	-1	7	-5
O=C1/C(=C\c2ccco2)NC(=S)N1c1ccccc1	-31	-1	-52	3	-1	58*
O=C(N/N=C/c1ccc(F)cc1)c1cc(-c2ccc3c(c2)OCO3)n[nH]1	4	-3	-7	/	-1	-9
Cc1cccnc1Nc1nc(-c2ccc(O)c(O)c2)cs1	-10	-12	12	-9	14	69*
Nc1cnc(Nc2ccc(Br)cc2)nc1N	-25	-10	-5	/	1	19
Cc1ccc(C2Nc3cccc4cccc(c34)N2)s1	-24	-3	3	-3	1	42
CN(CC(=O)Nc1c(Cl)cccc1Cl)C(=O)CCCN1C(=O)c2ccccc2C1=O	-28	-2	2	0	1	-8
O=C(Nc1ccccc1O)c1nc(Cl)ccc1Cl	-32	0	-17	1	0	11
O=C(Cc1cccs1)N1CCN(S(=O)(=O)c2ccccc2)CC1	97*	0	-20	-2	0	14
CCOC(=O)c1[nH]ncc1CN1CCC(Cc2cccc(OC)c2)(C(=O)OCC)CC1	-15	0	-20	/	0	-17
SMILES	Mcl1-Bid inh	TNF necrop inh	m-calpain inh	Mcl-1 Bim block	L929 necroptosis	Mcl1-Noxa inh
COCCCN(C(=O)c1cc2c(s1)CCC2)c1c(N)n(Cc2ccccc2)c(=O)[nH]c1=O	-18	-1	-73	0	1	53*
CC1CCN(CCCn2c(=S)[nH]c3c(sc4ccccc43)c2=O)CC1	-80	1	6	-3	2	59*
O=C(Nc1ncc(Cc2ccccc2)s1)c1cccs1	-9	-3	49	-1	83*	17
Cc1ccc([N+](=O)[O-])cc1NC(=O)Cc1cccs1	-21	0	-12	0	0	56*
O=C(CNC(=O)c1ccc(F)cc1)N/N=C/c1cc(Br)ccc1OC(=O)/C=C/c1ccco1	-1	-17	-13	/	4	59*
Cc1ccc(S(=O)(=O)CC(N)=O)cc1	1	0	25	-2	0	-6
Cc1cc(C(=O)N/N=C/c2ccc([N+](=O)[O-])o2)c(C)o1	-20	-2	16	/	0	15
CCCCC(=O)Nc1cccc(NC(=O)c2ccc3c(c2)OCO3)c1	63*	1	19	-3	0	24
Cc1ccc2[nH]c(=O)c(CN(C)C(=O)c3cccs3)cc2c1	4	0	-41	0	11	12
COC(=O)c1ccc(NS(=O)(=O)c2ccccc2)o1	-17	1	10	-3	1	3
COc1ccc(/C=N/NC(=O)c2ccc(CN3c4cccc5cccc(c45)S3(=O)=O)cc2)cc1	-17	0	-194	-2	1	2
O=c1c(Cc2c(F)cccc2Cl)c(O)ccn1C1CC1	-29	9	-22	3	1	4
COc1ccc(-c2nc3cc(NC(=O)Cc4ccc(OC)c(OC)c4)ccc3o2)cc1	-1	0	-178	0	89*	7
COc1cccc(C(=O)NCC(=O)N/N=C/c2cccc(OC(=O)c3ccc([N+](=O)[O-])cc3)c2)c1	-15	-2	14	-1	0	6

Bioassay records deposited in PubChem BioAssay by several laboratories.
